Laboratory results from PubChem BioAssay (NCI).
Compounds without any hit were thinned out: in the full panel of roughly 83,000, 20% have a hit.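 Growth was measured after 48 h exposure to one concentration of compound in 96-well plates. Values under 10 count as active.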 A number with no mark means an inactive call. Active and inactive are the calls of the source.

Assays:
Experiment in all cases: NCI-60 one-dose screen, 48 h (100 = growth as untreated, 0 = no growth, -100 = all killed)
Details in all cases: 10 µM
[1] = tested on: HCT-15 colon
[2] = tested on: HT29 colon
[3] = tested on: SNB-75 CNS
[4] = tested on: SNB-19 CNS
[5] = tested on: PC-3 prostate
[6] = tested on: SK-MEL-5 melanoma
[7] = tested on: UACC-62 melanoma
[8] = tested on: LOX IMVI melanoma
[9] = tested on: SK-MEL-28 melanoma
[10] = tested on: SK-MEL-2 melanoma
[11] = tested on: EKVX NSCLC
[12] = tested on: SN12C renal
[13] = tested on: UO-31 renal
[14] = tested on: TK-10 renal
[15] = tested on: ACHN renal
[16] = tested on: CAKI-1 renal
[17] = tested on: A498 renal
[18] = tested on: CCRF-CEM leukemia
[19] = tested on: MOLT-4 leukemia
[20] = tested on: U251 CNS

| SMILES | growth [1] | growth [2] | growth [3] | growth [4] [%] | growth [5] | growth [6] | growth [7] | growth [8] | growth [9] [%] | growth [10] | growth [11] [%] | growth [12] [%] | growth [13] | growth [14] [%] | growth [15] | growth [16] | growth [17] | growth [18] | growth [19] | growth [20] [%] |
| --- | --- | --- | --- | --- | --- | --- | --- | --- | --- | --- | --- | --- | --- | --- | --- | --- | --- | --- | --- | --- |
| COc1cc(/C=C/C(=O)c2cc(-c3ccc(F)cc3)ccc2O)cc(OC)c1OC | 84.2% | 87.1% | 91.9% | 86.8 | 54.6% | 48.1% | 58.5% | 48.9% | 100 | 75.4% | 53 | 74.3 | 53.1% | 108 | 76.8% | 60.5% | 81.8% | -3.16% (active) | 26.3% | – |
| O=NN(CCCl)C(=O)Nc1ccc(NC(=O)N(CCCl)N=O)cc1 | 94.5% | 115% | 64% | 68.6 | 86.5% | 97.1% | 63.9% | 58.5% | 98.8 | 129% | – | 90.7 | 96.6% | 114 | 96.4% | 100% | 67.1% | 102% | 97.2% | – |
| CCOc1nc(-c2ccccc2)cc2c(O)c(C(=O)N/N=C/c3ccc(OC)cc3)[nH]c(=O)c12 | 110% | 108% | 91.7% | 96.9 | 88% | 53.5% | 104% | 114% | – | 98.5% | 99.7 | 114 | 66.8% | 120 | 100% | 92.5% | 132% | 91.8% | 63% | – |
| O=[N+]([O-])c1ccc(-c2nc(Cl)c3c(n2)CCCC3)o1 | 15.9% | 53.5% | 69.9% | 91.1 | 89.4% | 47.3% | 86.9% | 21.8% | 98.4 | 102% | – | 42.5 | 97.8% | 118 | 97.4% | -15.6% (active) | 84.3% | 86.8% | 92.8% | – |
| CC(Oc1ccc(Cl)cc1)c1ccccc1 (stereo unspecified) | 112% | 106% | 97.3% | 99.7 | 93.4% | 100% | 97.6% | 97.5% | – | 112% | – | 98.1 | 77.6% | – | 125% | 96.5% | 119% | – | 87.3% | 102 |
| Cc1nc2ccc(-n3c(-c4ccc(Cl)cc4)nc4ccccc4c3=O)cc2n1Cc1ccccc1 | 77% | 95.6% | 95.9% | 108 | 58.6% | 66.7% | 78.4% | 91.9% | – | 96.5% | – | – | 59% | 111 | 91.9% | 81.3% | 89.7% | 80.2% | 84.1% | 89.1 |
| C(=C\c1nc2ccccc2s1)/c1ccc(N2CCOCC2)s1 | 48.3% | 45.1% | 99.6% | 95.2 | 53.4% | 61.1% | 30.8% | 56.8% | 113 | 81.2% | 87.8 | 93.8 | – | 89.6 | 63.4% | 83.3% | 86.4% | 58.2% | 51% | – |
| COc1ccc(-c2[nH]ncc2-c2cc(OC)c(OC)c(OC)c2)cc1 | 10.3% | -16.6% (active) | 49.1% | 44.5 | 11.8% | -22.1% (active) | 35.2% | 27.8% | – | -2.39% (active) | – | 20.8 | 11.6% | – | 14.8% | 6.08% (active) | -19.9% (active) | – | -6.22% (active) | – |
| CCc1ccc(-c2nnc(COc3ccc(-c4nc5cc(Cl)c(Cl)cc5[nH]4)cc3OC)o2)cc1 | 44.9% | 62.1% | 48.4% | 68.3 | 52.6% | 84.9% | 78.8% | 43.3% | 67.1 | 87.8% | – | 21.9 | 91.1% | 75.7 | 31% | 78.6% | 65.2% | 63.5% | 69.8% | – |
| Cc1ccccc1[P+](Cc1ccccc1)(c1ccccc1)c1ccccc1 | 90.1% | 7.47% (active) | 6.56% (active) | 24.7 | 9.34% (active) | -14% (active) | 0.358% (active) | 22.4% | 27.3 | -23.1% (active) | – | 29.9 | 67.8% | 21.4 | 75.6% | 86.8% | 37% | 19.3% | 19.3% | – |
| CCCC(C)c1ccc(OCCCCCCN2CCNCC2)cc1 (stereo unspecified) | -39.3% (active) | 5.51% (active) | 35.9% | 56 | 49.4% | 53.5% | -46.4% (active) | -88.3% (active) | 13.2 | 79% | 67.3 | – | 78.7% | 85 | 49.5% | 18.2% | 50.5% | 4.49% (active) | -27.6% (active) | – |
| Cc1ccc(-c2cc(C(=O)Nc3ccc(S(=O)(=O)N4CCCCC4)cc3)[nH]n2)c(O)c1 | 23.5% | 2.87% (active) | 81.6% | 69 | 51.8% | 24.8% | 36.2% | 54.3% | 78.7 | 80% | – | 53.3 | 56.2% | 61.6 | 66.5% | 67.3% | 63.3% | 45.5% | 38.7% | – |
| COc1cccc(C(=O)NNc2nc(N3CCN(C4CCCCC4)CC3)nc(N3CCN(C(c4ccccc4)c4ccccc4)CC3)n2)c1 | 25.4% | 24% | 63.6% | 47.7 | 21% | -85.1% (active) | 39.6% | 7.83% (active) | 64.3 | 87.3% | – | 51.8 | 32.9% | 46.1 | 70.2% | 59.4% | 49.2% | 39.9% | 15.5% | – |
| NC(=O)C12C(=O)NC(=O)C1(C(=O)O)C21CCCC1 (stereo unspecified) | 107% | 110% | 84.2% | 99.3 | 99% | 106% | 101% | 102% | 109 | 108% | 106 | 101 | 75.8% | 111 | 112% | 112% | 114% | – | 97.2% | – |
| O=C(c1ccccc1)C(Nc1ccccc1)c1ccccc1 (stereo unspecified) | 97.8% | 86.4% | 79.6% | 101 | 75.5% | 85.6% | 74.9% | 86% | 99 | 90.9% | – | – | 66.9% | 93.6 | 89.2% | 87.3% | 94.6% | 94.1% | 90.8% | – |
| CN(C)Cc1cccs1 | 106% | 104% | 93.9% | 98.9 | 70.3% | 90% | 95.4% | 93.1% | 102 | 103% | 103 | – | 82.9% | 101 | 96.7% | 98.3% | 117% | 80% | 96.3% | – |
| O=S(=O)(NCl)c1ccccc1 | 102% | 106% | 84.3% | 104 | 99.1% | 103% | 106% | 97.1% | 97.1 | 109% | – | 106 | 83.1% | – | 105% | 94.7% | 97.5% | 92.5% | 98.3% | – |
| COC(=O)[C@]12CC[C@@H](C)[C@H](C)[C@@H]1C1=CC[C@@H]3[C@@]4(C)CC(=O)[C@H](O)[C@@](C)(CO)[C@@H]4C(=O)C[C@@]3(C)[C@]1(C)CC2 | -15.1% (active) | -25.6% (active) | -0.588% (active) | 16.6 | -22.3% (active) | -80.3% (active) | -57.2% (active) | -77.9% (active) | 21.8 | -4.44% (active) | – | – | -75.4% (active) | 22.1 | -51.5% (active) | -66.4% (active) | -11.3% (active) | -13.7% (active) | -31.8% (active) | – |
